BoNT A protease: BoNT/A light chain protease inhibitors, primary screen, biochemical, flow cytometry, MLPCN library; Botulinum neurotoxin type A light chain protease (Clostridium botulinum A str. ATCC 3502); multiplex microsphere protease substrate cleavage; inhibition, % at 10 µM; 360,000 tested, 0.17% active; AID 588499, 2011; also: plate controls were buffer without enzyme for full effect and enzyme alone for no effect
BoNT F protease: BoNT/F light chain protease inhibitors, primary screen, biochemical, flow cytometry, MLPCN library; Botulinum neurotoxin type F light chain protease (Clostridium botulinum); Multiplex microsphere protease cleavage assay; inhibition, % at 10 µM; 360,000 tested, 0.22% active; in the data active = inhibition above about 35%, passing the limit was not always enough; inconclusive = no clear call, values can overlap the other calls; also: plate controls were buffer without enzyme for full effect and enzyme alone for no effect
Anthrax LF inh2: Bacillus anthracis LF protease inhibitors, primary screen, biochemical, multiplex microsphere, MLPCN library | Lethal factor (Bacillus anthracis), P15917 | multiplex microsphere protease cleavage assay | inhibition, % at 10 µM | 360,000 tested, 0.12% active; also: plate controls were buffer without enzyme for full effect and enzyme alone for no effect
Target sequence (P15917 whole entry, looked up): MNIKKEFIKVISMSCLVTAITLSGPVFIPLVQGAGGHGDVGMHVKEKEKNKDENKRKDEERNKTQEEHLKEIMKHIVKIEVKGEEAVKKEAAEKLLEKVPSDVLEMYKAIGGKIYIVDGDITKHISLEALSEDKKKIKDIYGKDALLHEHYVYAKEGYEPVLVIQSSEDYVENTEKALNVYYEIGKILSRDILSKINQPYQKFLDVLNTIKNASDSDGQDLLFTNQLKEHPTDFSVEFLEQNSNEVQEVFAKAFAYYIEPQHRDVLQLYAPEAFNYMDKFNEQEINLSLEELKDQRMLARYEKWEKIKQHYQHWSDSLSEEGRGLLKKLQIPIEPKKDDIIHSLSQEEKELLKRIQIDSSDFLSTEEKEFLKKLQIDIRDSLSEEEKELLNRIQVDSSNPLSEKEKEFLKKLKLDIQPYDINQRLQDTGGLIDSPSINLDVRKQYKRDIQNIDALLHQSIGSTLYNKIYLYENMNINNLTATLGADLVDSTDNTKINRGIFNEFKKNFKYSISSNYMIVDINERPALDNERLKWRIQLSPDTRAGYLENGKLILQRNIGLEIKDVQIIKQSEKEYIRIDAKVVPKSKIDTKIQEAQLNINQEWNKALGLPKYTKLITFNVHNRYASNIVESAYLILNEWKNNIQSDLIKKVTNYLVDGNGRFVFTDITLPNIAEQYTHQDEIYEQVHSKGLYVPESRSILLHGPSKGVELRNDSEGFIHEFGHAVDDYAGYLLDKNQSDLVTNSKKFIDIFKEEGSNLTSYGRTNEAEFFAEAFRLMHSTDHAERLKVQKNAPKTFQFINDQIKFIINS
Bead autofluor: compound fluorescence in toxin protease inhibitor counterscreen; AID 624483; 360,000 tested, 3.1% active; compound autofluorescence counterscreen, microsphere flow cytometry; hits give high values; fluorescence intensity (test concentration not listed); in the data active = fluorescence intensity above about 16000; inconclusive = no clear call, values can overlap the other calls
SSB-PriA inh: inhibitors of Klebsiella pneumoniae PriA binding to SSB C-terminal tail, primary screen, biochemical, AlphaScreen; inhibition, % at 33 µM; AlphaScreen SSBct-PriA binding, biotinylated peptide; AID 1272365, 2023; PriA–SSB C-terminal tail interaction (Klebsiella pneumoniae); 430,000 tested, 0.6% active; in the data active = inhibition mostly above about 37%, no sharp cut-off; inactive = mostly below about 20%;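 also: plate controls were negative control peptide for no effect and reference peptide for full effect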
* marks the source's active call; other numbers are inactive results. An excerpt weighted towards active compounds, which were near 3.1% of everything screened. Rule as the data show it, unless noted: active = inhibition above about 30%; inconclusive = no clear call, values can overlap the other calls; inactive = below that.

What do the screens show for `Cc1nc2nc(Cc3ccccc3)nn2c(C)c1Cl`?
BoNT A protease: 3; BoNT F protease: 3; Anthrax LF inh2: -3; Bead autofluor: 22300*; SSB-PriA inh: -7

What do the screens show for `COc1ccccc1C=NNC(=O)c1ccc(Br)cc1`?
SSB-PriA inh: -4

What do the screens show for `O=c1c2ccccc2nc(COc2ccccc2)n1N=Cc1cn[nH]c1-c1ccccc1`?
SSB-PriA inh: -6

Results for COc1ccccc1-n1c(SCC(N)=O)nnc1-c1ccc(S(=O)(=O)N2CCCCC2)cc1 ?
BoNT A protease: 0; BoNT F protease: 4; Anthrax LF inh2: 0; Bead autofluor: 22234*; SSB-PriA inh: -3

What do the screens show for `CN(C)c1ccc(CNS(=O)(=O)c2csc(C(N)=O)c2)cc1`?
BoNT A protease: 1; BoNT F protease: 4; Anthrax LF inh2: -1; Bead autofluor: 4355; SSB-PriA inh: 5

How did COc1ccc(-n2nnnc2S(=O)(=O)Cc2ccc(C(=O)O)cc2)cc1 do in these assays?
BoNT A protease: 6; BoNT F protease: 3; Anthrax LF inh2: -11; Bead autofluor: 17765*; SSB-PriA inh: -7

How did Cc1ccccc1NC(=S)N(CCCN1CCOCC1)Cc1ccccn1 do in these assays?
BoNT A protease: 5; BoNT F protease: 39*; Anthrax LF inh2: 0; Bead autofluor: 2551; SSB-PriA inh: 4

Results for O=C(N/N=C\c1ccccn1)c1cc(-c2ccc3ccccc3c2)n[nH]1 ?
SSB-PriA inh: -8

How did COc1ccc(-n2ccn(Cc3ccncc3)c(=O)c2=O)cc1Cl do in these assays?
SSB-PriA inh: -5

What do the screens show for `Cc1nnc(NC(=O)C2CCN(c3cnccn3)CC2)s1`?
BoNT A protease: 0; BoNT F protease: 0; Anthrax LF inh2: -2; Bead autofluor: 22414*; SSB-PriA inh: -13

How did O=C(CSc1nnc2sc3ccccc3n12)N1CCOCC1 do in these assays?
SSB-PriA inh: 1

How did Cc1cccc(NC(=S)NNC(=O)c2csc(C(C)C)c2)c1 do in these assays?
BoNT A protease: 0; BoNT F protease: 2; Anthrax LF inh2: -8; Bead autofluor: 9154; SSB-PriA inh: -16

How did Cc1cc(C)c2[nH]c(=O)c(C(c3nnnn3CC3CCCO3)N3CCC(C)CC3)cc2c1 (stereo unspecified) do in these assays?
BoNT A protease: inconclusive; BoNT F protease: -3; Anthrax LF inh2: -1; Bead autofluor: 26168*; SSB-PriA inh: -3

What do the screens show for `CC(C)OCCCNC(=O)c1ccncc1`?
BoNT A protease: 2; BoNT F protease: 3; Anthrax LF inh2: 2; Bead autofluor: 18964*; SSB-PriA inh: 2

How did Cc1ccc(-n2c(O)c(C=NCc3ccccn3)c3ccccc3c2=O)cc1 do in these assays?
BoNT A protease: 0; BoNT F protease: -3; Anthrax LF inh2: -2; Bead autofluor: 2678; SSB-PriA inh: -3

Results for COc1cc(S(=O)(=O)Nc2ccc(Nc3nc(C)cc(N4CCCC4)n3)cc2)c(C)cc1C ?
SSB-PriA inh: -11

Results for O=[N+]([O-])c1ccccc1/C=C\C=N\N1CCN(c2ccccc2)CC1 ?
BoNT A protease: -1; BoNT F protease: -6; Anthrax LF inh2: -4; Bead autofluor: 4279

How did O=c1c2cc(N3CCOCC3)ccc2[nH]c(=S)n1Cc1cccc(Cl)c1 do in these assays?
BoNT A protease: 0; BoNT F protease: -1; Anthrax LF inh2: -1; Bead autofluor: 23197*; SSB-PriA inh: -2

How did COc1ccc(C(=O)Oc2c(CN3CCOCC3)cc(Cl)c3cccnc23)cc1 do in these assays?
BoNT A protease: -1; BoNT F protease: -8; Anthrax LF inh2: 0; Bead autofluor: 3186; SSB-PriA inh: -9

How did CCCc1cc(=O)n2[nH]c(C)nc2n1 do in these assays?
BoNT A protease: -2; BoNT F protease: -3; Anthrax LF inh2: -2; Bead autofluor: 24470*; SSB-PriA inh: -9

How did CCCN1CCCc2cc(CCNS(=O)(=O)c3cccc(F)c3)ccc21 do in these assays?
SSB-PriA inh: 65*

What do the screens show for `CC1=C(C(=O)OC(C)C)C(c2ccc(N(C)C)cc2)C2=C(CC(C)(C)CC2=O)N1` (stereo unspecified)?
BoNT A protease: 1; BoNT F protease: 8; Anthrax LF inh2: 0; Bead autofluor: 4515; SSB-PriA inh: 6

How did CN1C(=O)C(Cc2nc3ccccc3c(=O)n2-c2ccccc2)c2ccccc21 (stereo unspecified) do in these assays?
BoNT A protease: inconclusive; BoNT F protease: 2; Anthrax LF inh2: -1; Bead autofluor: 19805*; SSB-PriA inh: -5

What do the screens show for `O=C(Nc1ccccc1C(F)(F)F)c1cc(-c2ccccc2O)on1`?
BoNT A protease: -1; BoNT F protease: -9; Anthrax LF inh2: -3; Bead autofluor: 10120; SSB-PriA inh: -8

Results for O=C(Nc1cccc(C(F)(F)F)c1)c1cc2ncc(Br)cn2n1 ?
BoNT A protease: 4; BoNT F protease: 3; Anthrax LF inh2: 1; Bead autofluor: 22276*; SSB-PriA inh: -7

What do the screens show for `Cc1ccc(SCC(=O)NCCN2C(=O)CSC2=O)cc1C`?
BoNT A protease: 0; BoNT F protease: 1; Anthrax LF inh2: -1; Bead autofluor: 23097*; SSB-PriA inh: -16

How did COc1ccccc1N1CCN(Cc2c(F)cccc2Cl)CC1 do in these assays?
BoNT A protease: -1; BoNT F protease: -2; Anthrax LF inh2: -1; Bead autofluor: 21264*; SSB-PriA inh: -6

Results for Cc1n[nH]c(C)c1CNC(=O)c1nnn(Cc2ccccc2)c1-c1ccncc1 ?
SSB-PriA inh: -15

Results for COCCN1CCC(NC(=O)c2ccc(Br)o2)CC1 ?
SSB-PriA inh: -20

How did COC(=O)CN1C(=O)C2(OCCCO2)c2cc(Br)ccc21 do in these assays?
BoNT A protease: 0; BoNT F protease: 4; Anthrax LF inh2: 0; Bead autofluor: 23376*; SSB-PriA inh: 4

How did COc1ccc(S(=O)(=O)N(CC(=O)NCc2ccco2)c2ccccc2)cc1 do in these assays?
BoNT A protease: inconclusive; BoNT F protease: 2; Anthrax LF inh2: 1; Bead autofluor: 19214*; SSB-PriA inh: -9

How did COc1ccc(C=NNC(=O)c2cc(C(C)(C)C)[nH]n2)cc1COc1ccc(F)cc1F do in these assays?
SSB-PriA inh: -8

What do the screens show for `COc1ccc(CC(=O)n2nc(-c3ccc(Cl)cc3)nc2NCc2ccco2)cc1`?
BoNT A protease: inconclusive; BoNT F protease: -6; Anthrax LF inh2: -5; Bead autofluor: 24639*; SSB-PriA inh: -16

What do the screens show for `CN(C)c1cncc(OC2CCN(C(=O)c3cc(=O)[nH]c(=O)[nH]3)C2)n1` (stereo unspecified)?
SSB-PriA inh: 3

What do the screens show for `O=C(c1ccc(CSCc2ccccc2F)o1)N1CCN(c2ccc(N3CCOCC3)nn2)CC1`?
BoNT A protease: 0; BoNT F protease: -5; Anthrax LF inh2: -4; Bead autofluor: 4328; SSB-PriA inh: 96*

What do the screens show for `O=C(CN1CCN(Cc2ccc(Cl)cc2)CC1)NN=Cc1c[nH]c2ccccc12`?
SSB-PriA inh: 13

How did CN1C=CC=C/C1=C(/C#N)c1nc(-c2ccccc2)cs1 do in these assays?
SSB-PriA inh: 99*

Results for CS(=O)(=O)N1N=C(c2ccc3nccnc3c2)CC1c1ccccc1 (stereo unspecified) ?
BoNT A protease: 1; BoNT F protease: 1; Anthrax LF inh2: 0; Bead autofluor: 24132*; SSB-PriA inh: -7

Screening data deposited in PubChem BioAssay by several laboratories.
